# Measured values: paper PMC8136818, “Evolving origin-of-transfer sequences on staphylococcal conjugative and mobilizable plasmids—who’s mimicking whom?”
# T1: SmpO49 (Staphylococcus aureus plasmid pWBG749, UniProt UPI0001BEA96A 1-84)
# T1 sequence: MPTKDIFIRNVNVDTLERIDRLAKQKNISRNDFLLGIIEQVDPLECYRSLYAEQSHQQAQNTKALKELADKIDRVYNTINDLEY
# T2: SmpO408 (Staphylococcus aureus M0408)
# T2 chain: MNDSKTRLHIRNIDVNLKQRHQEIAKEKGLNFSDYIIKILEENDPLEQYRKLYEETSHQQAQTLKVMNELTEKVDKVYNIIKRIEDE
# T3: SmpO45 (Staphylococcus aureus plasmid pWBG745, UniProt UPI0001BEA8D3 1-84)
# T3 sequence: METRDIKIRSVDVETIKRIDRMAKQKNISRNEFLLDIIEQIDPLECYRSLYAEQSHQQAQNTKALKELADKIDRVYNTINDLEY
# T4: SmpOUNa (plasmid pC02)
# T4 chain: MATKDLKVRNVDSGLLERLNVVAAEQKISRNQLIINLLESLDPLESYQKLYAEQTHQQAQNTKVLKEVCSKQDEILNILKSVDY
# T5: SmpOSep (Staphylococcus epidermidis VCU120)
# T5 chain: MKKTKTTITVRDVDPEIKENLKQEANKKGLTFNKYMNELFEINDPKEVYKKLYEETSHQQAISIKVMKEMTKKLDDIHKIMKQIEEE
# Legend:
# Conditions in all cases: protein: recombinant; tags: His6-TEV, cleaved; chain copies: 4
# SmpO49 = biological target: T1, SmpO49; assay: SPR (ReDCaT); 150 mM NaCl; 10 mM HEPES, 3 mM EDTA, 0.05% Tween 20, NaCl 150 mM (SmpO49 screens), 300 mM (SmpO45, SmpO408, SmpOUNa screens) or 250 mM (Table S4); pH and temperature not stated; protein 1 uM; high values mean tight binding
# Summary of the method: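 Tag-cleaved protein, expressed in E. coli BL21(DE3)pLysS and purified by nickel-affinity and size-exclusion chromatography, was screened on a Biacore T200 SA chip by reusable DNA capture. OriT oligonucleotides were captured at 1 μM on Fc2, with a control linker on Fc1. Protein at 1 μM was injected at 30 μl/min (60 s contact, 60 s dissociation) in 10 mM HEPES, 150 mM NaCl, 3 mM EDTA, 0.05% Tween 20. DNA binding is reported as %Rmax.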
# SmpO408 [1] = biological target: T2, SmpO408; assay: SPR (ReDCaT); 300 mM NaCl; 10 mM HEPES, 3 mM EDTA, 0.05% Tween 20, NaCl 150 mM (SmpO49 screens), 300 mM (SmpO45, SmpO408, SmpOUNa screens) or 250 mM (Table S4); pH and temperature not stated; protein 1 uM; high values mean tight binding
# Summary of the method: (§1)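 Protein with its tag removed was produced in E. coli BL21(DE3)pLysS and purified by nickel-affinity and then size-exclusion chromatography. On a Biacore T200 SA chip with reusable DNA capture, OriT oligonucleotides were captured at 1 μM on Fc2 and a linker alone on Fc1, and protein at 1 μM was injected at 30 μl/min with 60 s contact and 60 s dissociation in 10 mM HEPES, 300 mM NaCl, 3 mM EDTA, 0.05% Tween 20. DNA binding is given as %Rmax.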
# SmpO45 = biological target: T3, SmpO45; assay: as above
# Summary of the method: as §1
# SmpOUNa = biological target: T4, SmpOUNa; assay: as above
# Summary of the method: as §1
# SmpO408 [2] = biological target: T2, SmpO408; assay: SPR (ReDCaT); 250 mM NaCl; 10 mM HEPES, 3 mM EDTA, 0.05% Tween 20, NaCl 150 mM (SmpO49 screens), 300 mM (SmpO45, SmpO408, SmpOUNa screens) or 250 mM (Table S4); pH and temperature not stated; protein 1 uM; high values mean tight binding
# SmpOSep = biological target: T5, SmpOSep; assay: as above
binder,measurement,setting,value
OT49.10 (dsDNA) DNA 1: CTATCATTGTCCGATGATAGCAAATTCCCC DNA 2: GGGGAATTTGCTATCATCGGACAATGATAG,binding signal,SmpO49,0.584 ± 0.045 %Rmax
OT408 For/Rev_15 (dsDNA) DNA 1: AAATGTCTGGCTTCGCCAGACCCACCTTTT DNA 2: AAAAGGTGGGTCTGGCGAAGCCAGACATTT,binding signal,SmpO408 [1],14.3 %Rmax
OT408 For/Rev_13 (dsDNA) DNA 1: AAAAACCTCTGTATCCCTTGAAATGTCTGG DNA 2: CCAGACATTTCAAGGGATACAGAGGTTTTT,binding signal,SmpO408 [1],4.19 %Rmax
ossA45-16 (dsDNA) DNA 1: ATTGTGGGGTCACTTA DNA 2: TAAGTGACCCCACAAT,binding signal,SmpO45,43.4 ± 1.14 %Rmax
OTUNa For/Rev_12 (dsDNA) DNA 1: AAGATAAATGTTTAAAACCCTTGAAATATC DNA 2: GATATTTCAAGGGTTTTAAACATTTATCTT,binding signal,SmpOUNa,1.56 ± 0.168 %Rmax
OT49.3 (dsDNA) DNA 1: GACACTAGGTGTTTTTATGATATCACTATG DNA 2: CATAGTGATATCATAAAAACACCTAGTGTC,binding signal,SmpO49,18.8 ± 0.402 %Rmax
ossA408 (dsDNA) DNA 1: TTATAGGCGCCTAATA DNA 2: TATTAGGCGCCTATAA,binding signal,SmpO408 [2],52.8 %Rmax
same,binding signal,SmpO408 [1],63.9 ± 1.02 %Rmax
ossA49-3 (dsDNA) DNA 1: TTAATGATATCACTAT DNA 2: ATAGTGATATCATTAA,binding signal,SmpO49,26.8 ± 1.8 %Rmax
OT408 For/Rev_9 (dsDNA) DNA 1: GGTACATTTTGGGTACAAAACGGTTTTATA DNA 2: TATAAAACCGTTTTGTACCCAAAATGTACC,binding signal,SmpO408 [1],4.6 %Rmax
ossA49-14 (dsDNA) DNA 1: TTTATGATATCACAAT DNA 2: ATTGTGATATCATAAA,binding signal,SmpO49,24.9 ± 1.06 %Rmax
OT408 For/Rev_8 (dsDNA) DNA 1: AATATATAGGGGTACATTTTGGGTACAAAA DNA 2: TTTTGTACCCAAAATGTACCCCTATATATT,binding signal,SmpO408 [1],5.29 %Rmax
OTUNa For/Rev_7 (dsDNA) DNA 1: CAATATATTGTGTCACAAAAGTGTGACAAT DNA 2: ATTGTCACACTTTTGTGACACAATATATTG,binding signal,SmpOUNa,3.471 ± 0.00557 %Rmax
OTUNa For/Rev_16 (dsDNA) DNA 1: AGATTACCCATTATAAAATGGGTACATATT DNA 2: AATATGTACCCATTTTATAATGGGTAATCT,binding signal,SmpOUNa,12.5 ± 0.926 %Rmax
ossA49-13 (dsDNA) DNA 1: TTTATGATATCAGTAT DNA 2: ATACTGATATCATAAA,binding signal,SmpO49,18.1 ± 1.02 %Rmax
OTUNa For/Rev_15 (dsDNA) DNA 1: TGGCTTCGCCAGATTACCCATTATAAAATG DNA 2: CATTTTATAATGGGTAATCTGGCGAAGCCA,binding signal,SmpOUNa,5.46 ± 0.605 %Rmax
OTUNa For/Rev_9 (dsDNA) DNA 1: GTGTGACAATTTAATTTTTGTGACCCCCAT DNA 2: ATGGGGGTCACAAAAATTAAATTGTCACAC,binding signal,SmpOUNa,53.342 ± 0.0463 %Rmax
OTUNa For/Rev_14 (dsDNA) DNA 1: TTGAAATATCTGGCTTCGCCAGATTACCCA DNA 2: TGGGTAATCTGGCGAAGCCAGATATTTCAA,binding signal,SmpOUNa,1.29 ± 0.0865 %Rmax
OT408 For/Rev_17 (dsDNA) DNA 1: CCCACCTTTTTAATAGGTGGCAAATTTCCC DNA 2: GGGAAATTTGCCACCTATTAAAAAGGTGGG,binding signal,SmpO408 [1],64.6 %Rmax
OT49.11 (dsDNA) DNA 1: CCGATGATAGCAAATTCCCCTTATGCTCTT DNA 2: AAGAGCATAAGGGGAATTTGCTATCATCGG,binding signal,SmpO49,0.467 ± 0.033 %Rmax
ossA49 (dsDNA) DNA 1: TTTATGATATCACTAT DNA 2: ATAGTGATATCATAAA,binding signal,SmpO49,26 ± 1.13 %Rmax
same,binding signal,SmpOSep,1.2 %Rmax
